Measured values reported in PMC4336329 (PLoS ONE, 2015).
Hit rate of the full screen: of about 310,000 compounds, about 14,000 (4.5%) showed an effect of 50% or more. Effects have a minus sign here. What follows is part of a selection rich in strong results, with near analogues and random picks from the rest.

The compounds below were run against human ether-à-go-go-related gene (hERG) potassium channel (human, UniProt Q12809) (assay: primary screen, population patch clamp on CHO cells stably expressing hERG; higher = less effect of the substance).
Sequence of human ether-à-go-go-related gene (hERG) potassium channel (Q12809 whole entry, looked up): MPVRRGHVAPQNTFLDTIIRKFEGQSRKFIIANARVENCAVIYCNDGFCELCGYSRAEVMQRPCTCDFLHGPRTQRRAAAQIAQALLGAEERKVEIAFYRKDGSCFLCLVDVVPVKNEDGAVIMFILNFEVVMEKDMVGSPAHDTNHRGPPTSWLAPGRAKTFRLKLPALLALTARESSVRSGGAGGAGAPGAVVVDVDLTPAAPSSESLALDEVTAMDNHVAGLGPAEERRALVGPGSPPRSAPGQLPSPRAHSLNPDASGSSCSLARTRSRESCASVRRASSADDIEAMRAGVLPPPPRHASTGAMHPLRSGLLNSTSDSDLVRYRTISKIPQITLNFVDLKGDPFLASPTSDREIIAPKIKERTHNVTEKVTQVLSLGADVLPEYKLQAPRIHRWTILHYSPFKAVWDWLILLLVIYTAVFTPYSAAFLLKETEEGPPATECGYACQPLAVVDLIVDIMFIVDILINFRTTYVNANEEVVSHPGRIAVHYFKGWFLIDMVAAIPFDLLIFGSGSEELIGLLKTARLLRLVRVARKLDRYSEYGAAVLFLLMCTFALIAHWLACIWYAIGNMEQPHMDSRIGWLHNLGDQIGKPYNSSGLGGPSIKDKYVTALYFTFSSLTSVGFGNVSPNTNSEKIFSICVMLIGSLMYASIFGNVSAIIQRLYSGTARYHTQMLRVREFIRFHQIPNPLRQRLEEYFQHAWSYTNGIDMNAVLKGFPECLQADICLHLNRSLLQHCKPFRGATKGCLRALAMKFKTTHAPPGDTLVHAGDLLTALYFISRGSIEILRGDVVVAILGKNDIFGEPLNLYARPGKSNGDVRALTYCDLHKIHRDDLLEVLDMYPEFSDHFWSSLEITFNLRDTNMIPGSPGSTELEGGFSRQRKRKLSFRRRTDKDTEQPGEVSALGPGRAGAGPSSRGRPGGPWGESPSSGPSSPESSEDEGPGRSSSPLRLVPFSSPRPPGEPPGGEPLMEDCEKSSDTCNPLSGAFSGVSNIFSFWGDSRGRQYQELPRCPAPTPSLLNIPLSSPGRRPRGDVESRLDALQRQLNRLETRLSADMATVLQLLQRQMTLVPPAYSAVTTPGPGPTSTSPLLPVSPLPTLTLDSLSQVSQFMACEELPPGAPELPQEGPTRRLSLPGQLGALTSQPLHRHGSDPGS
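Also: peak tail current of the secondary pulse compared with the same well before compound.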

SMILES	hERG current change (%, negative = inhibition) at 10uM [%]
CCOc1ccc2[nH]c(=O)c(CN(CCN3CCCC3)C(=S)Nc3ccccc3OCC)cc2c1	-70.2
Cc1sc2nc(CN3CCCC3)nc(N3CCN(S(=O)(=O)c4ccccc4)CC3)c2c1C	-67
COc1ccc(C(=O)N/N=C(/C)c2cccc(NC(=O)c3ccncc3)c2)cc1OC	8.48
Cn1c(=O)n(CCOc2ccc(Cl)cc2Cl)c2ccccc21	-2.26
Cc1ccc(S(=O)(=O)N2CCC(C(=O)Nc3ccc(S(=O)(=O)N4CCCC4)cc3)CC2)cc1	-10.6
Cc1ccc(C(=O)COC(=O)c2cc(Cl)ccc2O)cc1[N+](=O)[O-]	10.4
CC(C)CNC(=O)COC(=O)CCC(=O)c1ccc(F)cc1	6.45
COCCn1c(SCC(=O)Nc2sc(C)c(C)c2C#N)nnc1C(C)C	-3.62
O=C(OCc1ccccc1Cl)c1cc([N+](=O)[O-])ccc1N1CCOCC1	-23.1
Cc1c(C(=O)/C=C/N(C)C)nnn1-c1ccc(F)c(Cl)c1	2.73
CC(C)c1ccc(CNc2c([N+](=O)[O-])c(=O)oc3ccccc23)cc1	14.2
COCCN(C(=S)Nc1cccc(C)c1)C(C)c1cccnc1 (stereo not drawn)	-4.61
Cc1ccc(CN2CCC(c3nc4ccc(Cl)cc4[nH]3)CC2)cc1	-83
C/C(=C\C(=O)c1sccc1Cl)N(C)C	0.12
O=C(COC(=O)CCSc1ccccc1)NCc1ccccc1Cl	22.4
COc1ccc(CCNC(=O)c2cc3c(=O)n4ccccc4nc3n(CC3CCCO3)c2=N)cc1OC (stereo not drawn)	-78.4
CCSc1ccccc1C(=O)N1CCN(c2ccccc2F)CC1	17.6
O=[N+]([O-])c1ccc(O)c(Nc2c([N+](=O)[O-])ccc3nonc23)c1	16
O=C1/C(=N\S(=O)(=O)c2cccs2)C([n+]2ccc(CCCc3ccccc3)cc2)=C([O-])c2ccccc21	-70.5
Cl.OC(COCc1ccccc1)CN1CCCCC1 (stereo not drawn)	6.73
Cc1ccccc1NC(=O)CNC(=O)Cc1cccc2ccccc12	1.16
COc1ccc(/C=N/NC(=O)c2cc(-c3ccccc3OC(C)C)nc3ccccc23)cc1CN1CCOCC1	-4.54
COc1cc2c(cc1OC)CN(c1ccc([N+](=O)[O-])cc1C#N)CC2	-50

SMILES	hERG current change (%, negative = inhibition) at 10uM [%]
OC(CN1CCN(c2ccccc2)CC1)Cn1c2ccccc2c2ccccc21 (stereo not drawn)	9.1
Cc1nc(CCNC(=O)CC2C(=O)NCCN2Cc2ccoc2)nc2c1CCCC2 (stereo not drawn)	-36.7
COc1ccc(-c2oc3ncnc(NCCCO)c3c2-c2ccc(OC)cc2)cc1	4.27
CCCN(CC#CC(O)(c1ccccc1)c1cccnc1)CCC (stereo not drawn)	-37.3
O=C(Nc1nnc(CCN2CCCCC2)s1)c1ccc(Br)cc1	-51.4
CCOc1ccc(CN2CCN(C3CCC3)CC2CCO)cc1 (stereo not drawn)	-19.2
COc1cccc(CC2(CO)CCCN(Cc3cc(F)ccc3-n3cccn3)C2)c1 (stereo not drawn)	-77.3
O=C(Nc1ccccc1N1CCCC1)c1ccccc1F	-3.26
Cc1ccccc1C(=O)NC(=S)NCC1CCCO1 (stereo not drawn)	12
COc1ccc(-c2nc3n(c(=O)c2C#N)CCCS3)cc1	-4.57
c1ccc(CN2CCN(Cc3ccc4ccccc4c3)CC2)cc1	5.24
Cn1c(SCc2ccc([N+](=O)[O-])cc2)nnc1-c1ccncc1	-52
Oc1ccc(CN2CCN(Cc3ccccc3)CC2)c2cccnc12	-13.9
O=C(CCN1C(=O)C2C3CCC(C3)C2C1=O)OCC(=O)c1ccccc1 (stereo not drawn)	9.98
CC(C)OCCCn1c(=O)c2ccccc2n2c(CCC(=O)NCc3ccccn3)nnc12	-14.4
COc1ccccc1C(c1nnnn1Cc1ccccc1)N1CCN(c2nc3ccccc3s2)CC1.Cl (stereo not drawn)	23.1
CCC(C)Sc1nnc(NC(=O)C2CCN(C(=O)c3ccco3)CC2)s1 (stereo not drawn)	-57.2
COc1cccc(C(=O)NCC2CCCN(C(=O)c3ccc(C=O)cc3)C2)c1OC (stereo not drawn)	0.357
COc1ccc(CNC(=O)CN(Cc2ccc(Cl)cc2)S(=O)(=O)c2ccccc2)cc1	-12.5
COc1cccc2c3c(c(C)nc12)CC(C)O3 (stereo not drawn)	-21.9
CC(=NCCN1CCN(C(C)=C2C(=O)c3ccccc3C2=O)CC1)C1=C(O)CC(C)(C)CC1=O	-50.5
O=C(COC(=O)c1ccccc1NC(=O)c1ccco1)Nc1ccc2c(c1)OC(F)(F)O2	12.2
CC(=O)c1ccc(S(=O)(=O)Nc2ccc(C(=O)N(C)CC(=O)Nc3cccc(C)c3C)cc2)cc1	14.5

SMILES	hERG current change (%, negative = inhibition) at 10uM [%]
O=C(c1cc([N+](=O)[O-])ccc1Cl)N1CCN(c2ccc([N+](=O)[O-])cc2)CC1	-73.6
CCN(CC)CCN1C(=O)C(=O)/C(=C(/O)c2ccc(OC(C)C)cc2)C1c1cccs1 (stereo not drawn)	0.529
Cn1cnnc1-c1cccc(NS(=O)(=O)c2ccc(N3CCCC3=O)cc2)c1	9.92
COc1cc(-c2nnc3n(CCc4ccccc4)c(=O)c4ccccc4n23)cc(OC)c1OC	-19.7
CCc1nn(CC(=O)NCCC2=CCCCC2)c(=O)c2cc3cc(F)ccc3n12	15.7
Cc1ccccc1C(=O)N1CCN(c2ccc(NC(=O)c3ccco3)cc2Cl)CC1	-43.2
CCn1c(CNC(=O)c2ccccc2Br)nnc1SCC(=O)Nc1nncs1	3.2
O=c1[nH]c(=O)n(C2CCCCCC2)c(O)c1C=NC1CCN(Cc2ccccc2)CC1	-53.2
COc1ccc(CCN2C(=O)C3C4CC(C5C(C(N)=O)=NOC45)C3C2=O)cc1OC (stereo not drawn)	-2.12
CCCOc1ccc(C2/C(=C(/O)c3ccccc3)C(=O)C(=O)N2CCCN(C)C)cc1OC (stereo not drawn)	5.35
NS(=O)(=O)c1ccc(N2C(=O)C(=O)/C(=C(/O)c3ccccc3)C2c2ccc(Cl)cc2)cc1 (stereo not drawn)	18.1
CCOc1ccc(N/C(SCc2cccc([N+](=O)[O-])c2)=C(/C#N)C(N)=O)cc1	-59.1
Cc1ccc(CNC(=O)COC(=O)CSc2ccc(Br)cc2C)cc1	10.9
N#Cc1ccc(C(=O)OCCc2cc3ccccc3c(=O)o2)cc1	-29
O=C(COC(=O)c1ccccc1O)Nc1cc(S(=O)(=O)N2CCCCCC2)ccc1Cl	-9
CCCCCCNc1cc(C)oc(=O)c1C(C)=O	-34.2
Cn1c(SCc2nc3ccccc3s2)nnc1-c1cccs1	-36
Cc1ccc(S(=O)(=O)N(CC(=O)Nc2cccnc2)c2ccccc2C)cc1	-16.4
O=C(O)CC1S/C(=N\N=C/c2ccccc2O)N(c2ccc(O)cc2)C1=O (stereo not drawn)	9.18
S=C(NCc1ccc(Cl)cc1)N1CCN(c2ccccn2)CC1	-23.9
C=C1CCN(c2ccc(C(=O)NCc3ccc(OC)cc3)cc2[N+](=O)[O-])CC1	-7.55
Cc1nn(-c2ccccc2)c(C)c1C(=O)NCc1ccc(S(N)(=O)=O)cc1	20.1
CC(C)=CCN1CCN(Cc2cc(CC(C)C)n[nH]2)CC1CCO (stereo not drawn)	-9.57

SMILES	hERG current change (%, negative = inhibition) at 10uM [%]
CC(C)CCN1CCN(Cc2ccc(C#CCCO)cc2)CC1CCO (stereo not drawn)	-6.37
Cc1ccc(OCCC(=O)OCC(=O)c2c(N)n(C)c(=O)n(C)c2=O)cc1	-58.3
Cc1cc(C)n2nc(C(=O)OCCOc3ccc(Br)cc3)nc2n1	-55.3
c1ccn2cc(-c3ccc4c(c3)OCCO4)nc2c1	1.08
O=C(CN1CCOCC1)Nc1ccc2c(c1)OCO2	17.3
O=C(/C=C/c1ccccc1)Nc1cc(NC(=O)/C=C/c2ccccc2)cc(C(=O)O)c1	21.4
Cc1ccc(NCc2nnc(SCc3ccc(C#N)cc3)n2Cc2ccco2)c(C)c1	-70.8
c1ccc(-c2cnnn2-c2ccccc2)cc1	12.7
Cc1ccc(CNC(=O)C2CCC(=O)N(Cc3ccc(Cl)cc3)C2)cc1F (stereo not drawn)	-63.6
CC(=O)Nc1ccc(NC(=O)CSc2ccc(-c3ccco3)nn2)cc1	-2.54
COc1ccc(Cl)c2sc(N(CCN(C)C)C(=O)c3ccc4c(c3)OCCO4)nc12.Cl	-29.2
CCCCc1nc(NCc2ccccc2)c(C#N)c2c1COC(C)(C)C2	12.9
COc1ccc(C(c2c(NC(=O)c3ccco3)sc(C)c2C)N2CCOCC2)cc1OC (stereo not drawn)	-15
CCOc1ccc2nc(N3CCC(C(=O)N4CCN(c5ccccn5)CC4)CC3)sc2c1	-45.7
Cc1ccc(-n2cc(CN3CCN(Cc4nccn4C)CC3)c(-c3ccc(F)cc3)n2)cc1	-26.8
O=S(=O)(c1ccc(Cl)cc1)N1CCCN(c2nc3ccc(Cl)cc3s2)CC1	11.8
O=C(CSc1nnc(COc2ccccc2)o1)c1ccccc1	1.95
Cc1ccc(C(=O)NCCc2ccc(S(N)(=O)=O)cc2)o1	16.1
CCN=C1S/C(=C\c2cn(C(C)=O)nc2-c2ccccc2)C(=O)N1CC	8.23
COc1ccc(-c2cc3nc(C)cc(NCCO)n3n2)cc1	-33.6
COc1ccc(-n2c(Cc3cccn3C)nnc2SCC(=O)Nc2ccccc2)cc1	-19.5
